Structures can show the parent of a compound that is named as a salt. A number with no mark means an inactive call.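 Rule for the calls: active = AUC significantly below DMSO controls by Student t-fit with adjusted P under 0.01; inactive = not significantly reduced.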
system: Yersinia pseudotuberculosis; assay: growth AUC normalised to DMSO control (fraction of control); higher = less growth inhibition, active = hit call of the paper; settings: 20 µM
Outline: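 Hemin and NAD were added to the medium for Haemophilus parainfluenzae. All pathogens, after two anaerobic passages, were inoculated at a starting OD578 of 0.01 into pre-reduced mGAM plates with 20 μM compound and 1% DMSO under breathable seals, and OD578 was read hourly for 24 h in three biological replicates. AUC of each growth curve was obtained with the trapezoidal rule up to the exponential-to-stationary transition and normalised to DMSO controls from the same plate.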

| SMILES | growth AUC normalised to DMSO control |
| --- | --- |
| Cc1ccc(-c2cc(C(F)(F)F)nn2-c2ccc(S(N)(=O)=O)cc2)cc1 [Celecoxib] | 1.03 |
| CCCN(CCC)C(=O)C(CCC(=O)O)NC(=O)c1ccccc1 (stereo unspecified) [Proglumide] | 1.02 |
| Clc1ccc(C(c2ccccc2Cl)C(Cl)Cl)cc1 (stereo unspecified) [Mitotane] | 1.02 |
| CCc1c(C)[nH]c2c1C(=O)C(CN1CCOCC1)CC2 (stereo unspecified) [Molindone hydrochloride] | 1.01 |
| OC(CCN1CCCCC1)(c1ccccc1)C1CC2C=CC1C2 (stereo unspecified) [Biperiden hydrochloride] | 1 |
| CC(COc1ccccc1)N(CCCl)Cc1ccccc1 (stereo unspecified) [Phenoxybenzamine hydrochloride] | 1.03 |
| Nc1ccc(/N=N/c2ccccc2)c(N)n1 [Phenazopyridine hydrochloride] | 0.958 |
| N=C(N)NS(=O)(=O)c1ccc(N)cc1 [Sulfaguanidine] | 1.04 |
| COc1ccc(/C=C/C(=O)Nc2ccccc2C(=O)O)cc1OC [Tranilast] | 1.01 |
| C=C1/C(=C\C=C2/CCC[C@]3(C)[C@@H]([C@H](C)/C=C/[C@@H](O)C4CC4)CC[C@@H]23)C[C@@H](O)C[C@@H]1O [Calcipotriene] | 0.977 |
| C[N+](C)(CCOc1ccccc1)Cc1ccccc1.O=C([O-])c1cc2ccccc2cc1O [Bephenium hydroxynaphthoate] | 1.03 |
| COc1c(N2C[C@@H]3CCCN[C@@H]3C2)c(F)cc2c(=O)c(C(=O)O)cn(C3CC3)c12 [Moxifloxacin] | 0.0337 (active) |
| C[N+](C)(C)CCOC(N)=O [Carbachol chloride] | 1.01 |
| COCCOC(=O)C1=C(C)NC(C)=C(C(=O)OC/C=C/c2ccccc2)C1c1cccc([N+](=O)[O-])c1 (stereo unspecified) [Cilnidipine] | 0.976 |
| CCc1cc(C(N)=S)ccn1 [Ethionamide] | 0.975 |
| CCOC(=O)n1ccn(C)c1=S [Carbimazole] | 0.998 |

| SMILES | growth AUC normalised to DMSO control |
| --- | --- |
| CN(C)CCC[C@@]1(c2ccc(F)cc2)OCc2cc(C#N)ccc21 [Escitalopram oxalate] | 0.99 |
| COc1ccc2[nH]c([S+]([O-])Cc3ncc(C)c(OC)c3C)nc2n1 (stereo unspecified) [Tenatoprazole] | 0.998 |
| CC1CCc2cc(F)cc3c(=O)c(C(=O)O)cn1c23 (stereo unspecified) [Flumequine] | 0.0304 (active) |
| CCn1cc(C(=O)O)c(=O)c2cc(F)c(N3CCNCC3)cc21 [Norfloxacin] | 0.0323 (active) |
| Nc1ccc(S(=O)(=O)c2ccc(N)cc2)cc1 [Dapsone] | 1 |
| CC(C)(C)NCC(O)COc1cccc2c1CC(O)C(O)C2 (stereo unspecified) [Nadolol] | 1 |
| COc1c2occc2c(OC)c2c(=O)cc(C)oc12 [Khellin] | 1.01 |
| COc1cc(C(=O)NS(=O)(=O)c2ccccc2C)ccc1Cc1cn(C)c2ccc(NC(=O)OC3CCCC3)cc12 [Zafirlukast] | 0.988 |
| NS(=O)(=O)c1cc2c(cc1Cl)NCNS2(=O)=O [Hydrochlorothiazide] | 1.01 |
| CC(=O)O[C@H]1C[C@@H]2CC[C@@H]3[C@H](CC[C@@]4(C)[C@H]3C[C@H]([N+]3(C)CCCCC3)[C@@H]4OC(C)=O)[C@@]2(C)C[C@@H]1N1CCCCC1 [Vecuronium bromide] | 1.02 |
| CC(=O)OCC(=O)[C@@]1(O)CC[C@H]2[C@@H]3CCC4=CC(=O)CC[C@]4(C)[C@@]3(F)[C@@H](O)C[C@@]21C [Fludrocortisone acetate] | 1 |
| CC1(C)S[C@@H]2[C@H](NC(=O)[C@H](NC(=O)N3CCNC3=O)c3ccccc3)C(=O)N2[C@H]1C(=O)O [Azlocillin sodium salt] | 0.281 (active) |
| C[C@@](Cc1ccc(O)c(O)c1)(NN)C(=O)O [Carbidopa] | 0.972 |
| C[C@H]1O[C@H](O[C@H]2[C@H](O)[C@@H](O)[C@@H](O[C@@H]([C@H](O)[C@@H](O)C=O)[C@H](O)CO)O[C@@H]2CO)[C@H](O)[C@@H](O)[C@@H]1N[C@H]1C=C(CO)[C@@H](O)[C@H](O)[C@H]1O [Acarbose] | 1.01 |
| O=C(O)CCC(=O)c1ccc(-c2ccccc2)cc1 [Fenbufen] | 0.986 |

From the supplement of paper PMC12350171
